Test results as given in ChEMBL document CHEMBL3433997, “St. Jude Leishmania screening dataset” (2016).

Key:
Format in all cases: functional
[1] = target: Solute carrier family 2, facilitated glucose transporter member 1 (Homo sapiens) (UniProt P11166); assay: ST_JUDE_LEISH: Cytotoxicity at 2uM final concentration against transgenic Leishmania Mexicana promastigotes LmGLUT1 that are glucose transport deficient and complemented with the human glucose transporter GLUT1. Activity is measured by DNA content using SYBR green in vitro
[2] = target: Hexose transporter 1 (Plasmodium falciparum) (UniProt O97467); assay: ST_JUDE_LEISH: Cytotoxicity at 2uM final concentration against transgenic Leishmania Mexicana promastigotes LmPfHT that are glucose transport deficient and complemented with the Plasmodium falciparum hexose transporter. Activity is measured by DNA content using SYBR green in vitro
[3] = target: Glucose transporter (Leishmania mexicana) (UniProt O61059); assay: ST_JUDE_LEISH: Cytotoxicity at 2uM final concentration against transgenic Leishmania Mexicana promastigotes LmGT2 that are glucose transport deficient and complemented with the L. Mexicana glucose transporter 2. Activity is measured by DNA content using SYBR green in vitro

Sequence of Solute carrier family 2, facilitated glucose transporter member 1 (Homo sapiens) (P11166 whole entry): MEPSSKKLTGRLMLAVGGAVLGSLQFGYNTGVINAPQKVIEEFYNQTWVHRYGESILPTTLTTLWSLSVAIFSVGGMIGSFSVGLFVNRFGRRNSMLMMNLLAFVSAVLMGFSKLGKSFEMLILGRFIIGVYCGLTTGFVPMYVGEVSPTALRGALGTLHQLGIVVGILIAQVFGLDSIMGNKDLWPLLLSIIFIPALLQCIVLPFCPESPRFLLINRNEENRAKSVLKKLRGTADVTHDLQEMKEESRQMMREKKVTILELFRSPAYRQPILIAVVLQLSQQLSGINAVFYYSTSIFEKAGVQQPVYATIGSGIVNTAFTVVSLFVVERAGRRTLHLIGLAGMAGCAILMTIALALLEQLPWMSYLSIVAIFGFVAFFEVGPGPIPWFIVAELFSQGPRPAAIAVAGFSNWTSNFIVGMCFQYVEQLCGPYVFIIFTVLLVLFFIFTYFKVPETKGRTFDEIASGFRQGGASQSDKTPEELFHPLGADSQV

| SMILES | inhibition [1] | inhibition [2] | inhibition [3] |
| --- | --- | --- | --- |
| NC(=O)c1ccsc1NC(=O)CNC(c1ccccc1)c1ccc(Cl)cc1 (configuration not stated) | 6.13% | 2.82% | 1.74% |
| O=C(N[C@H]1CCN(CCc2ccc(O[C@H]3CCNC3)c(F)c2)C1)c1ccc(Cl)c(Cl)c1 | 8.17% | 9.6% | 9.34% |
| CCOC(=O)c1c(C)n(-c2ccc(Cl)cc2)c2ccc(OC(=O)C=Cc3ccccc3)cc12 | 2.75% | 5.54% | 5.18% |
| CN1CCC(N2CCN(CCOc3cc(NC(=O)/C=C/c4ccccc4Cl)ccc3Br)CC2)CC1 | 0.25% | 2.87% | -1.82% |
| CCOc1cc(Cc2cnc(N)nc2N)cc(Br)c1OC | 0.49% | 2.73% | 2.29% |
| CC(C)(CNC(=O)[C@H]1CCCN1)c1nc(-c2ccc(Cl)c(O)c2)c(-c2ccncc2)[nH]1 | 8.17% | 8.03% | 8.28% |
| COc1ccc2sc(CNCCCNc3cc(=O)c4ccccc4[nH]3)c(Cl)c2c1 | 3.04% | 3.59% | 4.49% |
| CCC(Nc1noc(-c2c(-c3ccccc3)noc2C)n1)c1ccccc1 (configuration not stated) | -1.15% | 2.18% | 1.54% |
| CN1CCN(c2nsc3ccc(-c4ccc(NC(=O)Nc5ccccc5)cc4)cc23)CC1 | 2.28% | 0.56% | 0.99% |
| O=C(Nc1cccc(-c2ccc(-c3nc4cc(F)ccc4[nH]3)cc2)c1)c1ccoc1 | 1.01% | 1.14% | -0.42% |
| O=C(NCc1ccc(F)cc1)c1ccc(N2CCN(c3ccncc3)CC2)cn1 | 2.68% | -0.85% | 1.79% |
| OC(CNCc1ccccc1OCc1ccccc1)c1cccc(Br)c1 (configuration not stated) | 4.31% | 4.13% | 2.24% |
| COc1ccc2c(NN=Cc3ccccc3Cl)ccnc2c1 | 3.65% | 4.27% | 4.32% |
| FC(F)(F)Oc1cccc(CNc2noc(-c3sccc3Br)n2)c1 | 2.52% | 2.93% | 0.8% |
| C=CCNC(=O)C(C)c1ccc2cc(OC)ccc2c1 (configuration not stated) | 0.71% | 0.77% | -0.06% |
| CC[C@H](NC(=O)c1c(CN2CCC(N3CCCCC3)CC2)c(-c2ccccc2)nc2c(Cl)c(O)ccc12)c1ccccc1 | 7.43% | 6.81% | 6.04% |
| Cc1cc(N[C@@H](Cc2ccccc2)C(=O)Nc2ccccc2)nc(NCC2CCCCC2)n1 | 12.8% | 11.3% | 10.7% |

| SMILES | inhibition [1] | inhibition [2] | inhibition [3] |
| --- | --- | --- | --- |
| OCCN1CCN(c2ccc(Nc3ccnc4cc5ccccc5cc34)cc2)CC1 | 28.2% | 33.3% | 21.7% |
| CC1(C)NC(N)=NC(=N)N1OCCSCCON1C(=N)N=C(N)NC1(C)C | -0.9% | 0.07% | -0.26% |
| CCNc1cc(C(=O)N[C@@H](Cc2ccccc2)[C@H](O)CNCCc2cccc(C(F)(F)F)c2)cc(N2CCCC2=O)c1 | 1.16% | 1.57% | -0.87% |
| N=c1c2c(n(Cc3cccc(Cl)c3)c3c1CCC3)CCCC2 | 40.7% | 49.2% | 20.4% |
| COc1cc(C)nc2ccc(NC(=O)Nc3cccc4ccccc34)cc12 | 3.38% | 5.33% | 3.45% |
| CC(=O)N[C@H](C(=O)Nc1ccc(-c2ccc(-c3nc4cc(C(F)(F)F)ccc4[nH]3)s2)cc1)C(C)C | 5.68% | 5.3% | 4.22% |
| COc1ccc(C2CC(c3cccs3)=NN2C(=O)c2ccco2)cc1OC (configuration not stated) | 5.38% | 4.8% | 4.31% |
| COc1ccc2nccc([C@@H](O)CN3CCC(NC(=O)c4[nH]c5ccccc5c4-c4ccccc4)CC3)c2c1 | 28.3% | 49.7% | 12.8% |
| O=C(NCCNc1ccnc(NCc2ccc(F)cc2)n1)c1cc2ccccc2s1 | 4.76% | 4.26% | -0.4% |
| O=C(Nc1ccc([N+](=O)[O-])cc1Br)c1cc2ccccc2nc1Cl | 8.95% | 8.73% | 7.12% |
| O=C(Nc1ccc(F)cc1)NC1CCN(CCCCCNC(=O)C2CC2c2ccc(Cl)c(Cl)c2)CC1 (configuration not stated) | 1.84% | 1.54% | 2.31% |
| O=C(/C=C/c1ccc(Cl)c(Cl)c1)NCCCCCN1CCC(CCNC(=O)c2snnc2-c2ccccc2)CC1 | 0.24% | 4.7% | -0.16% |
| CC(=O)Nc1ccc(C(=O)Nc2cccc(-c3ccc(-c4nc5cc(C(F)(F)F)ccc5[nH]4)s3)c2)cn1 | 3.05% | 3.45% | 4.26% |
| COc1ccc2c(=NN=Cc3cccc(F)c3)cc(C)[nH]c2c1 | -1.29% | 4.27% | 1.95% |
| CS(=O)(=O)NCCCNCc1cccc(-c2ccc(-c3nc4cc(C(F)(F)F)ccc4[nH]3)cc2)c1 | 7.6% | 3.88% | 0.95% |
| Cc1cc(=O)c(C2CCC(c3ccc(Cl)cc3)CC2)c(C)[nH]1 (configuration not stated) | 2.3% | 2.51% | 2.37% |
| Cc1nc(C)c(-c2ccc(-c3ccc(F)cc3)cc2)c(O)c1Br | 0.18% | -0.09% | -1.77% |
